Assay [1] can be described thus: Primary qHTS for inhibitors of nuclear receptor binding SET domain protein 2 (NSD2) in an RCH-ACV wild type WT cells (2C) (AID 1645877). Further: nearly all actives have a fitted effect of over 70% in size. Further: potency means the concentration at half of the fitted maximal effect.
In assay [2] the target is Catechol O-methyltransferase (Homo sapiens) (UniProt P21964). Kind of assay: Confirmatory Screen for Target Class Profiling of Small Molecule Inhibitors of Methyltransferases (AID 1745852; calls by dose curve; further: potency means the concentration at half of the fitted maximal effect; on activity change, negative = inhibition: on the % scale 0 is the no-effect control and ±100 the full control effect). Conditions: MTase-Glo luminescence, SAH detection, recombinant enzyme; measured here: COMT max response; stronger effect = lower value.
Assay [3] has as its target Guanidinoacetate N-methyltransferase (Homo sapiens) (UniProt Q14353). The description is as above. Conditions: activity change, negative = inhibition: at 57.3 µM (top of the series) unless noted.
In assay [4] the target is Nicotinamide N-methyltransferase (Homo sapiens) (UniProt P40261). The assay is described as above. Conditions: MTase-Glo luminescence, SAH detection, recombinant enzyme; measured here: NNMT max response; stronger effect = lower value.
For assay [5], the target named is Phenylethanolamine N-methyltransferase (Homo sapiens) (UniProt P11086). The description is as above. Conditions: MTase-Glo luminescence, SAH detection, recombinant enzyme; measured here: PNMT max response; stronger effect = lower value.
The target in assay [6] is Glutathione peroxidase 1 (Homo sapiens) (UniProt P07203). Kind of assay: Primary qHTS Assay for Inhibitors of Recombinant Selenoprotein Glutathione Peroxidase 1 (GPX1) (AID 1845191). Further: nearly all actives have a fitted effect of over 65% in size. In a few lines:
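GPX1 10 nM, GR 100 nM, GSH 1 mM, NADPH 0.5 mM, CHP 0.5 mM (final). 30-min cpd preincubation, RT. Ex340/Em450 read t=0, t=15 min.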

The target of assay [7] is Phospholipid hydroperoxide glutathione peroxidase GPX4 (Homo sapiens) (UniProt P36969). Kind of assay: Primary qHTS Assay for Inhibitors of Recombinant Selenoprotein Glutathione Peroxidase 4 (GPX4) (AID 1845192). Further: nearly all actives have a fitted effect of over 65% in size. On activity change, negative = inhibition: on the % scale 0 is the no-effect control and ±100 the full control effect. In a few lines: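 qHTS, GR-coupled: GPX4 200 nM + cpd 30 min RT → GSH 1 mM, NADPH 0.5 mM, GR 100 nM → CHP 0.5 mM start; fluor 340/450 at t0 and t15 min; no-enzyme wells as control.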

In assay [8] the target is Luciferin 4-monooxygenase (Photinus pyralis) (UniProt P08659). In words: Primary firefly luciferase (FLuc) qHTS assay for identification of artifact compounds. (AID 1845220). Further: nearly all actives have a fitted effect of over 60% in size. Further: potency means the concentration at half of the fitted maximal effect.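 On activity change, negative = inhibition: plate controls were DMSO vehicle for no effect and no enzyme for full effect.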 In a few lines:
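qHTS, 15 min compound preincubation with substrate (10 uM luciferin, 10 uM ATP) at RT, then 10 nM FLuc; 5 min; luminescence; % inhibition vs no-enzyme/DMSO controls, 4-parameter Hill fit.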
(In general: Quantitative high-throughput screening tests each substance at several concentrations.)

Assay [9] is described as follows: Primary fluorescence-based thiol-reactive (MSTI) qHTS assay for identification of artifact compounds. (AID 1845221). Further: nearly all actives have a fitted effect of over 65% in size. Further: potency means the concentration at half of the fitted maximal effect. The procedure, abridged:
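Thiol-reactive compounds detected by quenching of 4 uM MSTI fluorescence (525/598 nm) after 1 h room-temperature dark incubation in PBS pH 7.4, 2% DMSO. qHTS titration; percent inhibition Hill-fitted against Acetyl-MSTI/MSTI controls.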

For assay [10], the system named is Nanoluciferase (engineered Oplophorus gracilirostris luciferase). In words: Primary Nanoluciferase (NLuc) qHTS assay for identification of artifact compounds. (AID 1845222). In a few lines:
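Luminescence read-out of secreted NLuc in S16 cell conditioned medium (1:55); compounds tested with 15 min RT preincubation, then Nano-Glo substrate 1:100, 5 min. % inhibition vs no-enzyme and DMSO controls, 4-parameter Hill fit.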

Assay [11] in a line: Primary redox qHTS assay for identification of artifact compounds. (AID 1845223).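 Further: 0% = DMSO and 100% = reference compound.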 The procedure, abridged:
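Redox-cycling detection via DTT (250 uM final) oxidation coupled to Amplex Red (25 uM)/HRP (250 mU/mL) in HBSS. 15 min preincubation plus 30 min after DTT, room temperature. Ex/Em 525/598 nm; 4-parameter Hill fit against DMSO and 10 uM DA3003.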

The nature of assay [12]: NCATS anti-infectives library activity on HEK293 viability as a counter-qHTS vs the C. elegans viability qHTS (AID 1745854). Further: on the % scale 0 is the no-effect control and ±100 the full control effect. In a few lines: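 CellTiter-Glo luminescence, read on a CCD imager, scored viability of HEK293 cells after 24 hr compound exposure at 37C. Library tested in several concentrations, 1:5 steps, up to 41.7 uM; digitonin served as control.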

Several values for one entry are separate records, joined by “and”; a condition that tells them apart may be missing. Identical values can stand only once. Records with an inconclusive call do not appear. Activity calls are given as the source filed them. Unless noted, the call rests on the fitted dose curve; in most records, active means well fitted curve in the direction sought with a large enough effect; inconclusive means small, poorly fitted or top-dose-only effect, or another doubt; inactive means no such curve, though single readings can be large; an effect the other way counts as inactive or inconclusive.

Experimental findings from PubChem BioAssay (NCATS) are described below.

Phenylethanolamine N-methyltransferase (Homo sapiens), sequence (P11086 whole entry, looked up): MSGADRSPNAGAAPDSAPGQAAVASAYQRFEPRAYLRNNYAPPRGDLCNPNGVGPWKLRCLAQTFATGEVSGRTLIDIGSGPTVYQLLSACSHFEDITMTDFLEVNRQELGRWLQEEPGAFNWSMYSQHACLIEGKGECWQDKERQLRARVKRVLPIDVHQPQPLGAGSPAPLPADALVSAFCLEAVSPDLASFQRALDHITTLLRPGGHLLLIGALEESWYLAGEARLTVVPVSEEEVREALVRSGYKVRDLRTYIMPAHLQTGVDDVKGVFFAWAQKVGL
Nicotinamide N-methyltransferase (Homo sapiens), sequence (P40261 whole entry, looked up): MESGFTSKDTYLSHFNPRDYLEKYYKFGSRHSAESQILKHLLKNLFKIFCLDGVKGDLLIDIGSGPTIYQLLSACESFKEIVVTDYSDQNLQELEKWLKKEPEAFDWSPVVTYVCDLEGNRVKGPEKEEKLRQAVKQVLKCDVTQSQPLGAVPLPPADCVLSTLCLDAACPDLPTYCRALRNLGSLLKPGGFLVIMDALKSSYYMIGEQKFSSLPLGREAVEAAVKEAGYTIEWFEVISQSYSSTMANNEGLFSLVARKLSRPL
Catechol O-methyltransferase (Homo sapiens), sequence (P21964 whole entry, looked up): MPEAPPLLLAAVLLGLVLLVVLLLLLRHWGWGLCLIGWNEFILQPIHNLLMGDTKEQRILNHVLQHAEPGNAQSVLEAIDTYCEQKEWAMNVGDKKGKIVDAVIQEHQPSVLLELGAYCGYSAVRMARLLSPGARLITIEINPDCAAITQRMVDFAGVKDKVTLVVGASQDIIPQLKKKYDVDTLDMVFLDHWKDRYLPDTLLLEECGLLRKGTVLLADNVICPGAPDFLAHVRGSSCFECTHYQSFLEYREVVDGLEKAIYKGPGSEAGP
Glutathione peroxidase 1 (Homo sapiens), sequence (P07203 whole entry, looked up): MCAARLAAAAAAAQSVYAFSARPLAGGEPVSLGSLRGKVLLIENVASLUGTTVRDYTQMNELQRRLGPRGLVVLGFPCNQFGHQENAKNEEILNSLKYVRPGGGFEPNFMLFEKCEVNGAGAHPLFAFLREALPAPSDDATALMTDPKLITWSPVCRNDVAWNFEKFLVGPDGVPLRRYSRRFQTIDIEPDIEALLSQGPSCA
Phospholipid hydroperoxide glutathione peroxidase GPX4 (Homo sapiens), sequence (P36969 whole entry, looked up): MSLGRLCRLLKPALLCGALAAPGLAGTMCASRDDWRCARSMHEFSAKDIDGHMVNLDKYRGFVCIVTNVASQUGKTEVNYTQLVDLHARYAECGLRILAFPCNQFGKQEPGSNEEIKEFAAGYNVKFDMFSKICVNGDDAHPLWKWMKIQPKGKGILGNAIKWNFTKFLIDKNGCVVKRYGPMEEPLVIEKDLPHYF

On to `C=C(C)C1Cc2cc(C(=O)OC3OC(CO)C(O)C(O)C3O)ccc2O1` (stereo not drawn), for which the Potency entry in assay [1], in [6], in [7], in [8], in assay [10] and in [11] was “inactive” each time. Moreover, the figures for the activity in [2], in assay [4] and in [5] were -58%, -2.77% and -3.74%, respectively. Moreover, the activity change, negative = inhibition in assay [3] is -3.06%. Moreover, in assay [9], the Potency was 9.27 µM (active).

For `COC(=O)C1=CO[C@@H](O[C@@H]2O[C@H](CO[C@@H]3O[C@H](COC(=O)/C=C/c4cc(OC)c(O)c(OC)c4)[C@@H](O)[C@H](O)[C@H]3O)[C@@H](O)[C@H](O)[C@H]2O)[C@@H]2C(CO)=CC[C@H]12`, the Potency entry in assay [1], in [6], in [7], in assay [8], in assay [10] and in [11] was “inactive” throughout. The activity is -63.8% in [2], -1.52% in assay [4] and -1.68% in [5]. Moreover, the activity change, negative = inhibition in assay [3] was -1.94% [at 19.1 µM]. In addition, in [9], the Potency was 7.93 µM (active).

As for `COc1cc(C(=O)NC2CCN(C)CC2)ccc1Nc1ncc2c(n1)N(C1CCCC1)CC(F)(F)C(=O)N2C`, the Potency was 0.0325 µM (active) in assay [1] and 27.1 µM (active) in assay [3]. Besides, the activity in [2] is -24%; in [4] it was -23.8%; in assay [5], -20.9%. For the same compound, the Potency result in assay [6], in assay [7], in assay [8], in assay [9], in assay [10] and in [11] was “inactive” each time.

Take `CCCCc1nc2cc(/C=C/C(=O)NO)ccc2n1CCN(CC)CC`: the Potency in assay [1] is 230 nM (active) and 525 nM (active). The figures for the activity in [2], in assay [4] and in [5] were -23.3%, -2.78% and 3.65%, respectively. Moreover, the activity change, negative = inhibition in assay [3] is 4.34%. The Potency result in assay [12], in assay [6], in [7], in [8], in [10] and in [11] was “inactive” in each case.

Turning to `CCN(CC)CCN(Cc1ccc(-c2ccc(C(F)(F)F)cc2)cc1)C(=O)Cn1c(SCc2ccc(F)cc2)nc(=O)c2c1CCC2`, in assay [1], the Potency was 3.65 µM (active). In addition, the activity is -2.67% in [2], -45.6% in assay [4] and -1.88% in [5]. Moreover, in assay [3], the activity change, negative = inhibition worked out at 0%. In addition, the Potency entry in assay [6], in assay [7], in assay [8], in [9], in assay [10] and in [11] was “inactive” throughout.

On to `COc1cc2ncnc(Nc3ccc(F)c(Cl)c3)c2cc1NC(=O)/C=C/CN1CCCCC1`, for which the Potency in [1] is 3.32 µM (active); in assay [3], 24.1 µM (active). The activity in [2] was -45.2%; in [4], -36.6%; in assay [5], -39.3%. For the same compound, the Potency entry in assay [7], in [8], in assay [9], in assay [10] and in [11] was “inactive” each time.

In the case of `Cc1cc(O)c(-c2ccc([C@@H](C)CN(C)C)cc2)c2c1[nH]c(=O)c1sccc12`, the Potency in assay [1] is 0.0742 µM (active). In addition, the activity was -22.7% in [2], -64.6% in assay [4] and -48.7% in [5]. Also, the activity change, negative = inhibition in [3] is -6.59%. Moreover, the Potency entry in [6], in [8], in assay [9], in [10] and in assay [11] was “inactive” throughout.

In the case of `COc1cc(C(=O)OC[C@H]2O[C@@H](Oc3ccccc3/C=C/C(=O)O)[C@H](O)[C@@H](O)[C@@H]2O)cc(OC)c1OC`, the Potency entry in assay [1], in [6], in assay [7], in [8] and in assay [10] was “inactive” each time. In addition, the activity is -77.7% in assay [2], -2.69% in assay [4] and -3.5% in assay [5]. Also, the activity change, negative = inhibition in assay [3] was -3.16% [at 29.8 µM].

Turning to `C=C(C)C(=O)OC1CC2(C)OC(=CC2=O)C(=C)CC2OC(=O)C(COC)C12` (stereo not drawn), the values for the Potency in assay [1] and in assay [8] were 1.79 µM (active) and 10.5 µM (active), respectively. In addition, the activity in [2] was -94%; in assay [4] it was -5.26%; in [5] it was -4.08%. Further, in assay [3], the activity change, negative = inhibition was -5.17%. Besides, the Potency entry in [6], in assay [7], in [10] and in assay [11] was “inactive” each time.

`C=C[C@H]1[C@H](O[C@@H]2O[C@H](CO)[C@@H](O)[C@H](O)[C@H]2O)OC=C(C(=O)OC)[C@H]1C/C=C(/C=O)[C@@H]1C(C(=O)OC)=CO[C@@H](O[C@@H]2O[C@H](CO)[C@@H](O)[C@H](O)[C@H]2O)[C@@H]1C=C`: the Potency result in assay [1], in assay [6], in [7], in [8], in [10] and in [11] was “inactive” each time. Besides, the activity was -65.2% in assay [2], 0% in assay [4] and 4.52% in assay [5]. For the same compound, the activity change, negative = inhibition in [3] was 0% [at 19.1 µM].

Consider `CCN1CCN(Cc2ccc(NC(=O)Nc3ccc(Oc4cc(NC)ncn4)cc3)cc2C(F)(F)F)CC1`, for which, in assay [1], the Potency is 3.65 µM (active) and 2.35 µM (active). Also, the activity in [2] is -1.25%; in [4], -7.66%; in assay [5] it was -2.63%. Further, the activity change, negative = inhibition in [3] was 0%. Besides, the Potency result in assay [6], in assay [7], in assay [8], in assay [9], in assay [10] and in assay [11] was “inactive” throughout.

Take `CC(C)c1cc(CNc2nc(Nc3cc(C4CC4)[nH]n3)cc(N3CCN(C)CC3)n2)on1`: the Potency in assay [1] was 29 nM (active) and 66.1 nM (active). In addition, the results for the activity in assay [2], in assay [4] and in assay [5] were -7.12%, -12.7% and -6.69%, respectively. For the same compound, the activity change, negative = inhibition in [3] was -5.05%. Moreover, the Potency result in assay [6], in [7], in assay [8] and in [10] was “inactive” in each case.

Regarding `COc1ccc(CCO[C@@H]2O[C@H](CO[C@@H]3OC[C@H](O)[C@H](O)[C@H]3O)[C@@H](O)[C@H](O)[C@H]2O)cc1`, the Potency entry in assay [1], in assay [6], in assay [7], in assay [8], in assay [10] and in [11] was “inactive” throughout. Further, the activity in assay [2] is -55.1%; in assay [4] it was 1.01%; in assay [5], 1.06%. In [3], the activity change, negative = inhibition is 2.09% [at 29.8 µM]. The Potency in assay [9] was 10.3 µM (active).

`Cc1ccc([N+](=O)[O-])cc1S(=O)(=O)N(C)/N=C/c1cnc2ccc(Br)cn12`: the Potency was 20.6 nM (active) and 74.2 nM (active) in assay [1]; 30.4 µM (active) in assay [3]. Moreover, the results for the activity in [2], in assay [4] and in [5] were -16.2%, -33.8% and -16.6%, respectively. In addition, the Potency entry in [6], in assay [7], in assay [8], in assay [10] and in [11] was “inactive” throughout.

`CC(O)(CC(=O)O)CC(=O)OCc1ccc(O[C@@H]2O[C@H](CO)[C@@H](O)[C@H](O)[C@H]2O)cc1` (stereo partly drawn): the Potency entry in assay [1], in assay [6], in [7], in assay [8], in assay [10] and in assay [11] was “inactive” in each case. For the same compound, the activity was -58.1% in assay [2], 1.65% in assay [4] and 1.08% in [5]. For the same compound, the activity change, negative = inhibition in [3] was determined as 2.07% [at 29.8 µM].

As to `CC(=O)OC/C=C(\C)C(CC1C(C)=C(OC(C)=O)C(=O)C2C(C)(C)C(O)CCC12C)OC(C)=O` (stereo not drawn), the Potency entry in assay [1], in assay [6], in [7], in assay [8] and in assay [10] was “inactive” throughout. The activity in assay [2] was -67.8%; in assay [4], -5.45%; in assay [5], -0.876%. Besides, the activity change, negative = inhibition in [3] is -2.29% [at 29.8 µM].

With `COc1cc2c(NC3CCN(CC4CCCCC4)CC3)nc(N3CCCN(C(C)C)CC3)nc2cc1OCCCN1CCCCC1`, the Potency in assay [1] was 2.3 µM (active) and 3.32 µM (active). Further, the activity in [2] is -7.99%; in assay [4], -18.7%; in assay [5], -1.55%. The activity change, negative = inhibition in assay [3] is -0.195%. Also, the Potency entry in [6], in assay [8], in assay [9] and in assay [10] was “inactive” throughout.
